Shown are actives, neighbours in structure and some others; about 8.5% of the full set was active somewhere.
ALDH1A1 block – blocks purified human ALDH1A1 activity | AID 1030 | Purified ALDH1A1, NADH fluorescence, propionaldehyde substrate | Potency, µM (titrated, usually from 75.3 µM), without a hit: at the top dose activity, negative = inhibition, actives largely listed as inhibitors | 7.3% of 220,000 active | P00352; active = well fitted inhibition curve with a large enough effect, not every such curve was filed as active; inconclusive = small, poorly fitted or top-dose-only effect, or another doubt; inactive = no such curve, though single readings can be large or run the other way;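 note: potency is the fitted concentration of half-maximal effect; plate controls were no enzyme wells and a reference inhibitor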
Target sequence (P00352 whole entry, looked up): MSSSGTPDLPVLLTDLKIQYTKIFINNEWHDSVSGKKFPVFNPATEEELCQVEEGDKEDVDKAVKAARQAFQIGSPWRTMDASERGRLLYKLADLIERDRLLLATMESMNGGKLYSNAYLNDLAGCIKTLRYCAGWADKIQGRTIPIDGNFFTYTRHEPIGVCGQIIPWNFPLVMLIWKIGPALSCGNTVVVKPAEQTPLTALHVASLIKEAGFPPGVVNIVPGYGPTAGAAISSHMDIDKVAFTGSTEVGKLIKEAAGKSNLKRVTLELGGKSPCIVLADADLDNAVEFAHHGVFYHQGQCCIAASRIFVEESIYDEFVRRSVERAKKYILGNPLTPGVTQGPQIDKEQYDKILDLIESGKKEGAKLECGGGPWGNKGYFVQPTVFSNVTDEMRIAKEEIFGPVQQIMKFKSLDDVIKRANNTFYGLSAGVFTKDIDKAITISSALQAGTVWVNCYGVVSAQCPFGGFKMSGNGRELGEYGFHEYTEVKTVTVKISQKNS
NPSR antag – antagonists of human neuropeptide S receptor cAMP signaling | Potency, µM (doses to about 38.3 µM), inactives show at the highest dose activity change, negative = inhibition, hits mostly inhibitors | CHO-NPSR cells, cAMP TR-FRET, antagonist mode | 1% of 220,000 active | AID 1461; note: potency is the fitted concentration of half-maximal effect; nearly all actives have a fitted effect of over 50% in size
Coupling enz – counter-screen for Giardia aldolase inhibitors: coupling enzyme system. activity change, negative = inhibition, % at 58.2 µM, hits read low. 0.67% of 290,000 active. coupling enzyme system counterscreen, AmpLite Red fluorescence. AID 2472; in the data active = activity change below about -30%
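First, compound is pin-transferred into glyceraldehyde-3-phosphate coupling-enzyme reagent at 57.5 uM final and held 10 min at RT. Next, substrate, coupling system and AmpLite Red are added. After 20 min RT, fluorescence (525/598 nm) is read.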
RGS12 GoLoco inh – RGS12 GoLoco-Gai1 interaction inhibition | P63096 | Gai1:RGS12 GoLoco peptide FP, rhodamine, 10 min | Potency, µM (titrated, usually from 61.6 µM), for inactives: at the top dose activity, negative = inhibition, actives largely listed as inhibitors | 0.44% of 230,000 active | AID 880; active = well fitted inhibition curve with a large enough effect, not every such curve was filed as active; inactive = no such curve, though single readings can be large or run the other way; note: potency is the fitted concentration of half-maximal effect; nearly all actives have a fitted effect of over 30% in size
KDM4E inh – inhibitors of human JMJD2E histone demethylase; Potency, µM (titrated, usually from 57.1 µM), for the others: top-dose activity change, negative = inhibition, most hits filed as inhibitors; 1.6% of 230,000 active; JMJD2E catalytic domain, FDH-coupled NADH fluorescence (FDH is formaldehyde dehydrogenase); B2RXH2; AID 2147; active = well fitted inhibition curve with a large enough effect, not every such curve was filed as active; inconclusive = small, poorly fitted or top-dose-only effect, or another doubt; inactive = no such curve, though single readings can be large or run the other way;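 note: potency is the fitted concentration of half-maximal effect; 0% = wells with enzyme and -100% = buffer wells without enzyme; nearly all actives have a fitted effect of over 50% in size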
Sfp inh – inhibitors of Bacillus subtilis Sfp phosphopantetheinyl transferase; Biochemical Sfp PPTase activity, qHTS; Potency, µM, for inactives: largest response in the series, negative = inhibition, hits mostly inhibitors; 3.5% of 310,000 active; AID 1490;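 note: the enzyme is Sfp with the accession as filed and its product quenches rhodamine fluorescence; potency is the fitted concentration of half-maximal effect; 0% = enzyme reaction without inhibitor and -100% = no enzyme wells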
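After 15 min at room temperature with compound, 15 nM Sfp received 5 uM rhodamine-CoA plus 12.5 uM BHQ-2-ybbR (50 mM Hepes pH 7.6, 10 mM MgCl2). Rate came from the fluorescence difference over 30 min, ex 525/em 598 nm.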
* marks the source's active call; other numbers are inactive results; ? = inconclusive; . = no result shown; [ ] = remark or other dose. Unless noted, calls come from the whole dose curve; as a rule, active = well fitted curve in the direction sought with a large enough effect; inconclusive = small, poorly fitted or top-dose-only effect, or another doubt; inactive = no such curve, though single readings can be large; an effect the other way counts as inactive or inconclusive. Unless noted, % is set by controls: 0 for no effect and ±100 for the full control effect.

SMILES	ALDH1A1 block	NPSR antag	Coupling enz	RGS12 GoLoco inh	KDM4E inh	Sfp inh
Clc1cccc(-c2ccc(CNCCCN3CCOCC3)o2)c1	28.2µM*	15.5%	3.7	-5.9%	-9.7%	-6.4%
C=CCSc1nc2sc3c(c2c(=O)n1CC)CCc1ccccc1-3	1.58µM*	-29.1%[46.1 µM]	-1.2	-40.4%	?	1.78µM*
CCOc1cc(/C=N/n2c(COc3ccccc3)n[nH]c2=S)ccc1O	.	.	3.0	.	.	-11.8%
CC(C)COP(=O)(c1ccc(N(C)C)cc1)C(O)c1ccncc1 (stereo unspecified)	12.6µM*	1.8%[46.1 µM]	-0.2	-9.3%	20µM*	-1.7%
CC(/C=N/n1c(-c2cc(C)[nH]n2)n[nH]c1=S)=C\c1ccco1	.	?	-0.2	9.9%	-18.7%	14.1µM*
O=C(CSc1nnnn1-c1ccccc1)CC(=O)Nc1ccc(Cl)cc1	2.24µM*	-6.0%[46.1 µM]	-0.6	27.7%	-0.6%	-4.6%
O=C(O)CC(C(=O)O)c1cn(Cc2ccccc2)c2ccccc12 (stereo unspecified)	11.2µM*	-11.2%[46.1 µM]	5.0	-4.3%	-3.4%	12.7%
CC(=O)Nc1sc2c(c1CN1CCCC1)CCCC2	.	6.7%	0.3	8.8%	-4.8%	13.9%
CCOC(=O)C1CCN(S(=O)(=O)c2ccc(OC)c(Cl)c2Cl)CC1	6.31µM*	-10.7%[46.1 µM]	5.9	-1.7%	-0.7%	4.3%
Cc1cc(C)cc(NC(=O)Nc2ccc(N3CCCCC3)cc2)c1	13.8%	?	-1.6	-16.9%	3.9%	50.1µM*
CN(C)S(=O)(=O)c1cccc(NC(=S)Nc2ccc(Cl)cc2Cl)c1	12.6µM*	-2.6%[46.1 µM]	-11.6	10.6%	1.8%	?
Cc1ccc(/C=N/NC(=O)CSc2nnc(-c3ccc(Cl)cc3)n2-c2ccc(Cl)cc2)o1	10µM*	-53.8%	10.7	-4.2%	7.5%	?
O=C(OCC(=O)c1cccs1)c1ccc(NC(=O)c2ccco2)cc1	17.8µM*	-23.9%[46.1 µM]	1.6	23.2%	-8.5%	1.0%
CCCCCCCCCCCCCC[N+](C)(C)C	.	.	.	.	.	11.2µM*
O=C(O)c1ccncc1.O=C(O)c1ccncc1.[Cl][Pt]([Cl])([Cl])[Cl]	2.24µM*	.	.	-10.0%[14.2 µM]	.	.
CC(C)[C@H](NS(=O)(=O)c1ccccc1)C(=O)OCC(=O)NC(=O)c1cccn1C	12.6µM*	-3.3%[46.1 µM]	-10.2	112.7%	-3.5%	-0.2%
CCOC(=O)C1(CCOc2ccccc2)CCN(Cc2cccc(F)c2)CC1	.	.	1.8	.	.	10.0%
COCCn1nnnc1SCC(=O)c1ccc(F)cc1	-3.6%	0.1%[46.1 µM]	2.5	4.0%	1.8%	?
CCSc1nnc(NC(=O)c2nn(C(C)C)c(=O)c3ccccc23)s1	25.1µM*	-8.0%[46.1 µM]	3.9	-4.2%	1.3%	8.8%
CC1(CC(=O)Nc2ccccc2)NC(=S)N(c2ccccc2)N1 (stereo unspecified)	11.2µM*	11.6%	-0.2	19.4%	-9.4%	?
c1ccc(-c2nnc3sc(-c4ccncc4)nn23)cc1	?	1.8%[46.1 µM]	2.4	2.4%	-21.4%	-19.4%
CC(C)C(NC(=O)c1ccc(Cl)cc1)C(=O)NCC1CCCO1 (stereo unspecified)	.	.	0.4	.	.	5.5%
O=C(CNCc1cccs1)Nc1ccc(S(=O)(=O)N2CCCCC2)cc1	?	-24.2%	-0.3	-6.7%	?	-19.2%
COC(=O)CCC(=O)OC1(C)C(=O)C2=CN(c3ccccc3)C(c3ccc(OC)cc3)=CC2=C(Br)C1=O (stereo unspecified)	3.55µM*	.	-11.5	35.6%[14.2 µM]	?	-25.3%
Cc1cc(C(=O)NCc2ccccc2Cl)n(-c2ccccc2)n1	.	-5.4%	0.1	5.4%	8.4%	13.3%
Cc1cc(SCC(=O)c2ccc(Br)cc2)cc(C)[o+]1	3.16µM*	.	.	17.1%[14.2 µM]	.	.
COC(=O)C1=C(C)NC(C)=C(C(=O)NCCCN2CCC(c3ccccc3)(c3ccccc3)CC2)C1c1ccc([N+](=O)[O-])cc1 (stereo unspecified)	.	.	1.0	.	.	-23.1%
O=C(c1ccc(F)cc1)N1CCCCC(S(=O)(=O)c2ccccc2)C1=O (stereo unspecified)	?	4.2%	-2.0	1.6%	3.5%	79.4µM*

Bioassay records deposited in PubChem BioAssay by National Center for Advancing Translational Sciences (NCATS).
